A short description of test [1]: viability loss with induced miR-34 in A549 – imaging, A549 dox-inducible miR-34, nuclei and caspase counts, primary screen (AID 1347080;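 active = compounds whose cell count with miR-34 switched on is under 0.7 times the count with it off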). The settings on record: A549 miR-34 inducible, Hoechst nuclei count, 48 h.
A short description of test [2]: MELAS cybrid and Rieske KO viability enhancers – cell-based, MELAS cybrids, Rieske KO mouse fibroblasts, CellTiter-Glo, primary screen (AID 1508586;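 active = mean z-score across replicates of 1.96 or higher in either the MELAS or the Rieske mutant cell line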;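 also: z relative to plate mean and SD of compound and empty wells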). The conditions noted are these: low glucose. In general terms: ATP-based viability assays read luminescence as a measure of living cells.
Test [3] in a line: galactose survival enhancers in mitochondrial complex I cybrids – cell-based, galactose medium, ATP luminescence, primary screen (AID 1645843;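 active = z-score of at least 1.8 in each of two replicates, scored against plate mean and spread of sample wells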;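 also: positive z means more ATP and so rescue of galactose-driven cybrid death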). The conditions noted are these: complex I mutant cybrid cells, 72 h, stronger effect = higher value.
Test [4] is described as follows: growth inhibition, single agent or in combination, cell-based, chromothripsis tumors, cisplatin or BGB combos (AID 1671449).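 Also: cells exposed for 96 hours; 0% = vehicle DMSO and 100% = killing by high DMSO.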 The settings on record: LFS_MB_P medulloblastoma cells.
Test [5] can be described thus: growth inhibition, single agent and combos, cell-based, chromothripsis tumors, cisplatin or BGB combos (AID 1671450).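 Also: cells exposed to compound for four days; 0% = vehicle DMSO and 100% = cell killing by high DMSO.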 The settings on record: HDN33 neuroblastoma cells, stronger effect = higher value.
The nature of test [6]: growth inhibition, single agents and combos, ICB984, cell-based, cisplatin or BGB combos, synergistic combos for chromothripsis tumors (AID 1671451; call rule not given here;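 also: cells exposed for 96 hours before readout; 0% = vehicle DMSO and 100% = killing by high DMSO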). The conditions noted are these: ICB984 medulloblastoma cells, drug combinations, stronger effect = higher value.
Test [7] can be described thus: growth inhibition, single agents and combos, LFS_MB_1R, cell-based, cisplatin or BGB combos, synergistic combos for chromothripsis tumors (AID 1671452).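 Also: cells exposed for 96 hours before readout.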 The settings on record: LFS_MB_1R medulloblastoma cells, stronger effect = higher value.
A short description of test [8]: growth inhibition, single agents and combos, HTB85, cell-based, BGB or cisplatin IC20 combos, synergistic combos for chromothripsis tumors (AID 1671453).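 Also: cells exposed for 96 hours before readout; 0% = vehicle DMSO and 100% = high DMSO killing control.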 The settings on record: HTB85 osteosarcoma cells, drug combinations, stronger effect = higher value.
Test [9] in a line: growth inhibition, single agents and combos, CRL2098, cell-based, BGB or cisplatin IC20 combos, synergistic combos for chromothripsis tumors (AID 1671454).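 Also: cells exposed for 96 h before readout; 0% = vehicle DMSO and 100% = killing by high DMSO.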 The conditions noted are these: CRL2098 osteosarcoma cells, drug combinations, stronger effect = higher value.
Test [10] in a line: growth inhibition, single agents and combos, HD-MB03, cell-based, BGB or cisplatin IC20 combos, synergistic combos for chromothripsis tumors (AID 1671455; in the data active = inhibition above about 83%;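 also: 0% = vehicle DMSO and 100% = high DMSO as cytotoxic control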). The settings on record: HD-MB03 medulloblastoma cells, stronger effect = higher value.
Test [11] is described as follows: growth inhibition, single agents and combos, UWB1.289, cell-based, BGB or cisplatin combos, synergistic combos for chromothripsis tumors (AID 1671456).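 Also: cells exposed to compound for four days; 0% = vehicle DMSO and 100% = killing by high DMSO.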 The settings on record: UWB1.289 ovarian carcinoma cells, stronger effect = higher value.
Test [12] is described as follows: growth inhibition, single agents and combos, LFS_MB_2R, cell-based, cisplatin combos, synergistic combos for chromothripsis tumors (AID 1671457).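 Also: cells exposed to compound for four days before readout.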 The conditions noted are these: LFS_MB_2R medulloblastoma cells, stronger effect = higher value.
A short description of test [13]: growth inhibition, MDA-MB-436, cell-based, BGB or cisplatin combos, synergistic combos for chromothripsis tumors (AID 1671458; call rule not given here;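 also: cells exposed for 96 hours; 0% = vehicle DMSO and 100% = killing by high DMSO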). The settings on record: MDA-MB-436 breast carcinoma growth inhibition, drug combinations, stronger effect = higher value.
Test [14] can be described thus: UWB1.289_BRCA1 ovarian cancer growth, cell-based, BGB or cisplatin combinations (AID 1671459). The settings on record: UWB1.289 BRCA1 ovarian carcinoma, drug combinations, stronger effect = higher value.
Test [15] can be described thus: drug combination toxicity in non-malignant astrocytes – cell-based, BGB or cisplatin IC20 combos, cytotoxicity control for chromothriptic childhood tumor combination screen (AID 1671460).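 Also: cells exposed to compounds for 96 hours before viability readout; 0% = vehicle and 100% = killing control.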 The conditions noted are these: Human astrocytes, viability inhibition, drug combinations, at 0.5 µM, stronger effect = higher value.
Test [16] is described as follows: BT084 cell growth, single and combined drugs, ICGC_MB145, cisplatin and BGB IC40 combos (AID 1671461).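 Also: cells exposed to drugs for 96 hours; 0% = vehicle DMSO and 100% = high DMSO full killing control.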 The conditions noted are these: BT084 medulloblastoma cells, drug combinations, stronger effect = higher value.
A short description of test [17]: RCMB18 cell growth, single agent and combined, cisplatin and BGB IC40 combos (AID 1671462).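 Also: cells exposed to compound for four days.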 The conditions noted are these: RCMB18 medulloblastoma cells, stronger effect = higher value.
A short description of test [18]: CRL1545 cell growth, single agent and combined, cisplatin and BGB IC20 combos (AID 1671464).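 Also: cells exposed to compound for 96 hours before readout; 0% = vehicle DMSO and 100% = high DMSO killing control.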 The settings on record: CRL1545 osteosarcoma cells, stronger effect = higher value.
Where [19] appears, read: stronger effect = lower value, cell number ratio, induced over uninduced.
Where [20] appears, read: measured here: relative caspase fold change +Dox/-Dox.
[21] abbreviates: measured here: total cells with miR-34 induction, stronger effect = lower value.
The mark [22] stands for this setting: measured here: total cells without miR-34 induction.
The mark [23] stands for this setting: MELAS cybrid survival, CellTiter-Glo 48 h, stronger effect = higher value.
[24] abbreviates: Rieske KO mouse fibroblast survival, CellTiter-Glo 72 h.
Setting [25] is: measured here: combination with BGB IC40, at 0.05 µM.
Where [26] appears, read: measured here: with BGB IC20 combination, at 0.5 µM.
The mark [27] stands for this setting: measured here: with cisplatin IC20 combination, at 0.5 µM.
[28] abbreviates: measured here: combination with cisplatin, at 0.5 µM.
Setting [29] is: measured here: combination with cisplatin, at 5 µM.

By inhibition is commonly meant the relative decrease from the control value, in per cent.

Several values for one entry are separate records, joined by “and”; a condition that tells them apart may be missing. Equal values may be shown once. Activity calls are given as the source filed them. Rule as the data show it, unless noted: active = inhibition above about 80%; inactive = the rest.

As to `O=c1[nH]cnc2c1ncn2C1CCC(CO)O1` (stereo unspecified), the fold change is 0.874 (inactive) and 0.873 (inactive) in test [1] (setting [19]); 1.69 and 1.3 in test [1] (setting [20]). Besides, the cell count was 9660 and 7790 in [1] (setting [21]); 11100 and 8920 in test [1] (setting [22]). Also, the z-score was -0.36 (inactive) in test [2] (setting [23]), 0.371 in [2] (setting [24]) and 0.465 (inactive) in test [3]. Besides, the inhibition in test [4] (at 0.5 µM, stronger effect = higher value) is -32.9% (inactive); in [4] (measured here: combination with BGB IC20, at 0.005 µM), -16.1%; in [4] (measured here: combination with BGB IC40, at 0.005 µM), -29.5%; in test [4] (setting [25]) it was -24.5%; in test [4] (measured here: combination with cisplatin, at 0.5 µM, stronger effect = higher value) it was -38.2%; in test [4] (measured here: combination with cisplatin, at 5 µM, stronger effect = higher value), -16.6%. Besides, the inhibition was -15.1% in test [5] (BGB combo, at 5 µM); -10.3% (inactive) in test [5] (at 0.5 µM); 0.055% in test [5] (cisplatin combo, at 5 µM); -9.52% in [5] (setting [26]); -5.77% in test [5] (setting [27]); -6.37% in test [5] (single agent, at 5 µM). The inhibition in [6] (BGB IC20 combo, at 0.005 µM) was 3.8%; in test [6] (BGB IC40 combo, at 0.005 µM), -17.3%; in [6] (BGB IC40 combo, at 0.05 µM) it was -42.9%; in test [6] (at 0.5 µM), -12.4% (inactive); in [6] (cisplatin combo, at 0.05 µM), -46.9%; in test [6] (cisplatin combo, at 0.5 µM), -0.57%. In addition, the inhibition in test [6] (cisplatin combo, at 5 µM) is -45.9%; in [6] (measured here: 5 uM single agent, at 5 µM), -17.3%; in test [7] (at 0.5 µM) it was -24.1% (inactive); in test [7] (setting [25]), -1.26%; in [7] (setting [28]), -27.1%; in test [7] (setting [29]), -51.2%. The inhibition in test [8] (at 0.5 µM) was 0.13% (inactive); in [8] (measured here: with BGB IC20, at 0.5 µM), -29.8%; in test [8] (measured here: with BGB IC20, at 5 µM), -39.1%; in test [8] (measured here: with cisplatin IC20, at 0.5 µM), 5.05%; in test [8] (measured here: with cisplatin IC20, at 5 µM) it was -50%; in [8] (single agent, at 5 µM), -11.3%. Also, the inhibition is -44.8% (inactive) in test [9] (at 0.5 µM); -57.1% in test [9] (measured here: combination with BGB at IC20, at 0.5 µM); -26.9% in [9] (measured here: combination with cisplatin at IC20, at 0.5 µM); -5.57% (inactive) in test [10] (at 0.5 µM); 0.583% in test [10] (measured here: combo with BGB at IC20, at 0.5 µM); -5.27% in test [10] (measured here: combo with cisplatin at IC20, at 0.5 µM). Moreover, the inhibition in test [11] (at 0.5 µM) is -1.68% (inactive); in test [11] (measured here: inhibition with BGB combination, at 0.05 µM), -32%; in test [11] (measured here: inhibition with cisplatin combination, at 0.05 µM), -6.01%; in test [12] (at 0.5 µM) it was -19.9% (inactive); in test [12] (setting [28]), -27.6%; in [12] (setting [29]), -58%. Also, the inhibition was -28.3% (inactive) in test [13] (at 0.5 µM); -25.6% in test [13] (measured here: BGB combination, at 0.5 µM); -24.3% in test [13] (measured here: BGB combination, at 5 µM); -38.2% in test [13] (measured here: cisplatin combination, at 0.5 µM); -39% in [13] (measured here: cisplatin combination, at 5 µM); -6.99% in [14] (BGB combination, concentration series, at 5 µM). For the same compound, the inhibition in test [14] (at 0.5 µM) is -4.59% (inactive); in test [14] (cisplatin combination, concentration series, at 5 µM), 5.72%; in [15], 4.8% (inactive); in [15] (measured here: combo with BGB IC20), -5.94%; in [15] (measured here: combo with cisplatin IC20), 2.75%; in test [16] (at 0.5 µM), -19.3% (inactive). Besides, the inhibition in [16] (cisplatin combination, at 0.5 µM) is 2.66%; in [16] (cisplatin combination, at 5 µM), 7.38%; in test [16] (measured here: BGB IC40 combination 0.05 uM, at 0.05 µM), 1%; in test [16] (single agent, at 5 µM), -10.4%; in [17] (at 0.5 µM), -28.1% (inactive); in [17] (cisplatin combo, at 5 µM), -8.55%. Also, the inhibition in [17] (measured here: BGB IC40 combination, at 0.05 µM) was 12.3%; in test [17] (setting [28]), -23.6%; in test [17] (single agent, at 5 µM) it was -21%; in test [18] (at 0.5 µM), -13.6% (inactive); in [18] (setting [26]), 0.279%; in test [18] (setting [27]), -23.2%. Moreover, the inhibition was -52.8% in test [18] (single agent, at 0.05 µM) and -4.43% in [18] (single agent, at 5 µM).
Turning to `O=C(Nc1ccc(I)cc1)NC1CCCCC1`, the fold change in [1] (setting [19]) was 0.864 (inactive); in test [1] (setting [20]) it was 0.498. For the same compound, the values for the cell count in test [1] (setting [21]) and in [1] (setting [22]) were 7960 and 9220, respectively. Also, the z-score in test [2] (setting [23]) is 0.185 (inactive); in test [2] (setting [24]), -0.338; in test [3] it was 1.05 (inactive).
Regarding `Cc1ncsc1-c1ccn(CC(=O)Nc2ccnn2C2CCCCC2)n1`, the fold change in test [1] (setting [19]) was 0.823 (inactive); in test [1] (setting [20]), 0.676. In addition, the cell count in [1] (setting [21]) was determined as 7140; in test [1] (setting [22]), 8680. In addition, the z-score in test [2] (setting [23]) was -0.424 (inactive); in test [2] (setting [24]), 0.121; in [3], -0.57 (inactive).
For the compound `CN1CCN(Cc2cccc(Oc3ccccc3)c2)CC1CCO` (stereo unspecified), the fold change is 0.916 (inactive) in test [1] (setting [19]) and 1.42 in test [1] (setting [20]). The cell count in test [1] (setting [21]) came to 8810; in test [1] (setting [22]), 9620. For the same compound, the z-score in test [2] (setting [23]) is -0.228 (inactive); in test [2] (setting [24]) it was -0.0315; in test [3], -0.55 (inactive).

For the origin of these results see PubChem BioAssay.
